The target in one experiment is MAP1LC3A 2-121, Q9H492.
Chain of NEDD4 890-928, P46934 (P46934 890-928): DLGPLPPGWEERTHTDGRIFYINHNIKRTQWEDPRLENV
Chain of YAP1 169-207, P46937 (P46937 169-207): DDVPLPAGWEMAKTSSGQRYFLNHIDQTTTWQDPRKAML
In the case of GNSGFQLLDLVHEEGE [SLC7A6OS, Q96CW6], the “selected by phage display” value was “confidence 2 (active)”.
In the case of VPAFEVLEISPQEVSS [MS4A2, Q01362], the “selected by phage display” value was “confidence 2 (active)”.
For the molecule DLNSQDRVDHEEWEMV [STBD1, O95210], the “selected by phage display” value was “confidence 4 (active)”.
For the molecule LEAEVDFTVIGDYHGS [EPB41L1, Q9H4G0], the “selected by phage display” value was “confidence 2 (active)”.
SLEPPSPFELLEPPTS [MAP1S, Q66K74]: the “selected by phage display” value was “confidence 3 (active)”.
On to WTDLASIFGSNKDLMG [NLRP2, Q9NX02], for which the “selected by phage display” value is “confidence 3 (active)”.
As for DSWGIIAEPRQSAFSN [IRS4, O14654], the “selected by phage display” value is “confidence 4 (active)”.
The same measure, in the same setting: with WEVVTSAIPRGAWHGA [ZNF419, Q96HQ0] the entry was “confidence 2 (active)”.
For the molecule VPFTELVVQSITPHQS [BMP2K, Q9NSY1], the “selected by phage display” value was “confidence 3 (active)”.
Regarding EPWAQLEASDIHTAAA [WDR90, Q96KV7], the “selected by phage display” value was “confidence 3 (active)”.
For the molecule LNVSSREEAFTDLSLA [USP35, Q9P2H5], the “selected by phage display” value was “confidence 3 (active)”.
LPEGFQLLQIDAEGEA [TRMT10B, Q6PF06]: the “selected by phage display” value is “confidence 2 (active)”.
Consider AEESFTTLNVDIRNHQ [USP9X, Q93008], for which the “selected by phage display” value is “confidence 2 (active)”.
Still for that read-out and setting: with APELWTELTGLAASSE [KIFC2, Q96AC6] the entry was “confidence 3 (active)”; with ASPQGEWTILELETQH [KIAA1107, Q9UPP5], “confidence 3 (active)”.
As to DAGLGFVDLTDLTDHQ [PEG3, Q9GZU2], the “selected by phage display” value was “confidence 3 (active)”.
Same read-out and setting: with AVQVPESFEHLPPLPE [ATF7IP2, Q5U623] the entry was “confidence 4 (active)”.

A further experiment has as its target NEDD4 890-928, P46934.
Take LPSYPVAPTSRASPSP [CCDC87, Q9NVE4]: the “selected by phage display” value is “confidence 3 (active)”.
As to ALPPYSNAGDLYSEPV [EGR3, Q06889], the “selected by phage display” value was “confidence 2 (active)”.
On to DQRLPPYPYSSPSLVL [CRTC2, Q53ET0], for which the “selected by phage display” value was “confidence 4 (active)”.
Take LANVIAPPPPPYTPNP [PROSER1, Q86XN7]: the “selected by phage display” value is “confidence 2 (active)”.
For the molecule KPPPYLRNLSSDDANV [UBE2L6, O14933], the “selected by phage display” value is “confidence 2 (active)”.
In the case of MARRYDELPHYPGIVD [MEIS3, Q99687], the “selected by phage display” value was “confidence 3 (active)”.
For QSNADALPPDYSVVRG [LYPD5, Q6UWN5], the “selected by phage display” value is “confidence 2 (active)”.
Same read-out and setting: with SPPDYLQTVSHPEVYR [SH3D21, A4FU49] the entry was “confidence 3 (active)”; with YLSEGFGYGMPPLYPQ [NFATC4, Q14934], “confidence 2 (active)”.
As to NSTPPPYERTRLSPPR [RBM14, Q96PK6], the “selected by phage display” value is “confidence 3 (active)”.
As for ADLPPPYSPTPQGPAQ [CYYR1, Q96J86], the “selected by phage display” value was “confidence 2 (active)”.
As to LAGGPAVGGLPPYATF [OTUD7B, Q6GQQ9], the “selected by phage display” value was “confidence 2 (active)”.
With TAPPTYTETLSTAPLA [SYNPO, Q8N3V7], the “selected by phage display” value was “confidence 3 (active)”.
On the same count and under the same terms, with PPPQYIHPNSINVDGN [PRDM4, Q9UKN5] the entry was “confidence 2 (active)”.
The same measure, in the same setting: with DLPAYTSPTNFPAVLS [ABCA2, Q9BZC7] the entry was “confidence 3 (active)”; with RLSISLPSYESLTGLD [TMEM51, Q9NW97], “confidence 2 (active)”; with ATTHYHTYLPPPYPGS [RUNX2, Q13950], “confidence 2 (active)”.
Regarding SEGTDNGDLPSYVSAF [RINT1, Q6NUQ1], the “selected by phage display” value is “confidence 2 (active)”.
As for DKNDYLPLYSSSTKVK [ZNF148, Q9UQR1], the “selected by phage display” value was “confidence 2 (active)”.
For ALPEPPPPYEFSASSA [N4BP3, O15049], the “selected by phage display” value was “confidence 3 (active)”.
With NLPVGYPPQYPPTAFQ [PLSCR1, O15162], the “selected by phage display” value is “confidence 2 (active)”.
As to TSPIADFPAPPPYSAV [SYNPO2, Q9UMS6], the “selected by phage display” value is “confidence 4 (active)”.
Turning to ASERPPTYAELVPRVP [SH2D3A, Q9BRG2], the “selected by phage display” value is “confidence 3 (active)”.
As to TAPPPYSPSPNPYQTA [FAM168A, Q92567], the “selected by phage display” value is “confidence 3 (active)”.
Turning to GSPPSYSEALLDQRPA [LDLRAD3, Q86YD5], the “selected by phage display” value was “confidence 3 (active)”.
As for ASDPPPPYSDFHPNNQ [ABRAXAS2, Q15018], the “selected by phage display” value was “confidence 3 (active)”.
In the case of EDSLPPYKLKLDLTKL [TMEM59L, Q9UK28], the “selected by phage display” value was “confidence 2 (active)”.
Consider FLPPYPPQEANRSITS [VPS37A, Q8NEZ2], for which the “selected by phage display” value was “confidence 3 (active)”.
On the same count and under the same terms, with TSSSLAYPPPPSYPSP [EGR2, P11161] the entry was “confidence 3 (active)”.

A further experiment has as its target YAP1 169-207, P46937.
Take DQRLPPYPYSSPSLVL [CRTC2, Q53ET0]: the “selected by phage display” value is “confidence 3 (active)”.
Same read-out and setting: with ADLPPPYSPTPQGPAQ [CYYR1, Q96J86] the entry was “confidence 3 (active)”; with EDSLPPYKLKLDLTKL [TMEM59L, Q9UK28], “confidence 4 (active)”.

The next experiment deals with MAP1LC3B 2-119, Q9GZQ8.
For DIGGFTLLDGKLVLLG [RASAL3, Q86YV0], the “selected by phage display” value is “confidence 4 (active)”.
On the same count and under the same terms, with DSWEIIEGLKIGQTNV [OSBPL6, Q9BZF3] the entry was “confidence 3 (active)”; with EPGWVVLDQPDAAAHL, “confidence 4 (active)”.
Regarding EDGYTQLHFDSQSNTR [CLEC7A, Q9BXN2], the “selected by phage display” value was “confidence 2 (active)”.
In the case of EYEIIETIGNGAYGVV [MAPK7, Q13164], the “selected by phage display” value was “confidence 2 (active)”.
As for MAMSNGNNDFVVLSNS [DISP1, Q96F81], the “selected by phage display” value was “confidence 2 (active)”.
In the case of PHSHDWVWLGNEVELL [TMEM132B, Q14DG7], the “selected by phage display” value is “confidence 2 (active)”.
As for QAVTHDNEWEMLSPQP [PRUNE2, Q8WUY3], the “selected by phage display” value was “confidence 4 (active)”.
For HDEAWMVLKQVHDTNM [SV2A, Q7L0J3], the “selected by phage display” value was “confidence 3 (active)”.
On to HVRDAIRSYTEDWAIV [DOCK7, Q96N67], for which the “selected by phage display” value was “confidence 2 (active)”.
For the molecule KPIKENIEESYVHLDI [FRYL, O94915], the “selected by phage display” value was “confidence 3 (active)”.
Regarding EPWAQLEASDIHTAAA [WDR90, Q96KV7], the “selected by phage display” value was “confidence 4 (active)”.
On to VDNRESSENWEIIRED, for which the “selected by phage display” value was “confidence 2 (active)”.
In the case of AGHQLGLEADGHWGLL [ZNF469, Q96JG9], the “selected by phage display” value was “confidence 3 (active)”.
QEEWALLDPSQKNLYR [ZNF878, C9JN71]: the “selected by phage display” value was “confidence 2 (active)”.
Consider PPAPLAHSDDYVHISL [TSC1, Q92574], for which the “selected by phage display” value was “confidence 2 (active)”.

For the origin of these results see publication PMC8769072, “Proteome‐scale mapping of binding sites in the unstructured regions of the human proteome” (Molecular Systems Biology, 2022).
